Sampled rows, rich in hits. Any-hit rate of the full collection: about 4.2%.
TCR activator – Activators of T cell receptors: qHTS campaign; primary human leukocytes, anti-CD3, IL-2 HTRF, 48 h; Potency, µM (top dose mostly 9.22 µM), without a hit: top-dose activation of IL-2 secretion, most hits filed as activators; 330,000 tested, under 10 active; AID 504894, 2011; note: % of control where 0% means no effect
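TCR engagement came from a-CD3 beads alone, with compounds added to primary human leukocytes for 48 hr. Secreted IL-2 bridged europium cryptate- and d2-labelled anti-IL-2 antibodies, giving FRET emission at 665nm after 320nm excitation.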
uPA generation – qHTS for Inhibitors of Cell Surface uPA Generation; cell surface uPA generation assay, qHTS; Potency, µM (highest dose often 38.3 µM), inactives show at the highest dose activity change, negative = inhibition, hits mostly inhibitors; 330,000 tested, 0.31% active; AID 540303, 2011; active = well fitted inhibition curve with a large enough effect; inconclusive = small, poorly fitted or top-dose-only effect; inactive = no such curve, though single readings can be large or run the other way; tested in mouse RAW 264.7 cells; note: potency is the fitted concentration of half-maximal effect; % is set by controls: 0 for no effect and ±100 for the full control effect; nearly all actives have a fitted effect of over 55% in size
ClpP mod – qHTS Assay for Activators of ClpP | 340,000 tested, 1.9% active | ATP-dependent Clp protease proteolytic subunit (Bacillus subtilis (strain 168)), P80244 | purified B. subtilis ClpP, FRET peptide cleavage, 20 min | Potency, µM (highest dose often 57.5 µM), without a hit: top-dose activity change, negative = active; active = well fitted falling curve with a large enough effect; inconclusive = small, poorly fitted or top-dose-only effect; inactive = no such curve, though single readings can be large or run the other way; note: potency is the fitted concentration of half-maximal effect; the source files actives as falling curves though it sought activators and does not explain the sign; nearly all actives have a fitted effect of over 65% in size
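ClpP 10 microg/mL final, pH 8 Tris/KCl buffer with BSA, glycerol, Tween-20; compound pinned in; FRET-FV substrate; RT 20 min; Ex320/Em430; ΔFRET vs ADEP 5.8 microM, DMSO, no enzyme.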
Sfp PPTase inh – qHTS Assay for Inhibitors of Bacillus subtilis Sfp phosphopantetheinyl transferase (PPTase); 4'-phosphopantetheinyl transferase ffp (Bacillus subtilis), Q9F4F7; Biochemical Sfp PPTase activity, qHTS; Potency, µM, for inactives: largest response in the series, negative = inhibition, actives largely listed as inhibitors; 310,000 tested, 3.5% active;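 note: the enzyme is Sfp with the accession as filed and its product quenches rhodamine fluorescence; potency is the fitted concentration of half-maximal effect; 0% = enzyme reaction without inhibitor and -100% = no enzyme wells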
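Reaction rates are the 30-min fluorescence difference (ex 525, em 598 nm) in wells containing 15 nM Sfp, 5 uM rhodamine-CoA and 12.5 uM BHQ-2-YbbR at pH 7.6 with 10 mM MgCl2.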
The depositor's hits bear a star; [ ] = dose if it differs, or a comment. Unless noted, calls come from the whole dose curve; as a rule, active = well fitted curve in the direction sought with a large enough effect; inconclusive = small, poorly fitted or top-dose-only effect, or another doubt; inactive = no such curve, though single readings can be large; an effect the other way counts as inactive or inconclusive.

What do the screens show for `C/C=C/C(=O)N1CC2(CC(c3cccc(NC(=O)CC)c3)=NO2)C[C@H]1C(N)=O` (some centres not stated)?
TCR activator: 4%; uPA generation: -7%; ClpP mod: -8%; Sfp PPTase inh: -6%

How did Cc1ccc(-c2onc(C)c2C)cc1S(=O)(=O)NCc1ccco1 do in these assays?
ClpP mod: 0%

Results for CC(C)Cn1cc(C(=O)NCCCOC(C)C)c2c3ccccc3n(C)c2c1=O ?
TCR activator: 9%; uPA generation: -2%; ClpP mod: 28µM*; Sfp PPTase inh: 4%

How did COC(=O)c1nn(-c2ccc(OC)cc2)c(=O)c2c(N)sc(C)c12 do in these assays?
TCR activator: 1%[46.1 µM]; uPA generation: 3%; ClpP mod: 0%; Sfp PPTase inh: 35µM*

How did O=c1[nH]c2ccccc2cc1CN(c1ccccc1)S(=O)(=O)c1ccccc1 do in these assays?
TCR activator: -5%[46.1 µM]; uPA generation: -5%; ClpP mod: 32µM*; Sfp PPTase inh: 15%

How did CCn1c2ccccc2c2nc3cc(S(=O)(=O)N4CCOCC4)ccc3nc21 do in these assays?
TCR activator: 8%; uPA generation: -17%; ClpP mod: -4%; Sfp PPTase inh: 6.3µM*

Results for Cc1nc(N2CCOCC2)c2cc(-c3ccccc3)sc2n1 ?
TCR activator: 4%; uPA generation: 13%; ClpP mod: 32µM*; Sfp PPTase inh: inconclusive

What do the screens show for `Cc1ccc(NC(=O)Cn2c(=O)n(Cc3ccc(C(=O)NCc4ccc5c(c4)OCO5)cc3)c(=O)c3ccccc32)cc1`?
ClpP mod: 22µM*

Results for CNCCCOc1ccc(C)cc1OC ?
TCR activator: 0%; uPA generation: 2%; Sfp PPTase inh: 45µM*

What do the screens show for `Cc1ccc(/C=C/C(=O)Nc2ccc(S(N)(=O)=O)cc2)o1`?
TCR activator: 0%; uPA generation: 7%; ClpP mod: -7%; Sfp PPTase inh: 10µM*

Results for COc1ccc(Cn2nnnc2C(c2cccs2)N2CCN(c3ccccc3)CC2)cc1 (configuration not stated) ?
TCR activator: -6%; uPA generation: 13%; ClpP mod: -1%; Sfp PPTase inh: -3%

Results for N[C@H](CCC(=O)N[C@H](CSN=O)C(=O)NCC(=O)O)C(=O)O ?
Sfp PPTase inh: 32µM*

What do the screens show for `CCc1c2c(nc3c(C(C)C)cccc13)-c1cccc(=O)n1C2`?
Sfp PPTase inh: 50µM*

Results for COc1ccc2sc(/C=C/c3ccccc3O)[n+](C)c2c1 ?
TCR activator: 0%; uPA generation: -7%; Sfp PPTase inh: 56µM*

What do the screens show for `CC1(C)CC(=O)C(=Cc2cn(-c3ccccc3)nc2-c2ccc(Cl)cc2)C(=O)C1`?
TCR activator: 0%; uPA generation: -4%; ClpP mod: -4%; Sfp PPTase inh: 89µM*

Results for COc1ccc([C@]23Cc4cc(OC)c(OC)cc4C(O2)C2=C(CC(C)(C)CC2=O)O3)cc1 ?
Sfp PPTase inh: 1%

Results for [O-]/C(=C(\C(=S)Nc1ccccc1F)[n+]1ccccc1)c1ccc(-c2ccccc2)cc1 ?
TCR activator: 11%; uPA generation: 2%; ClpP mod: 1%; Sfp PPTase inh: 18µM*

What do the screens show for `COc1ccc(-c2nc3c(Br)c(N)c(Br)cc3o2)cc1`?
TCR activator: -2%; ClpP mod: -3%; Sfp PPTase inh: 22µM*

How did O=C(OCC(=O)c1ccc(Cl)cc1Cl)c1ccc2c(c1)C(=O)N(c1cccc3ncccc13)C2=O do in these assays?
TCR activator: -3%; uPA generation: -1%; ClpP mod: 0%; Sfp PPTase inh: inconclusive

What do the screens show for `COc1ccc(NC(=O)c2cc(S(=O)(=O)NCCC3=CCCCC3)ccc2F)cc1`?
ClpP mod: -1%

How did FC(F)(F)c1ccccc1NC(=S)Nc1cccc2cnccc12 do in these assays?
TCR activator: 6%; uPA generation: 2%; Sfp PPTase inh: 20µM*

What do the screens show for `Cc1cc(C)n(C(=O)Cn2nc(C)c(Br)c2C)n1`?
uPA generation: 0%; ClpP mod: 0%; Sfp PPTase inh: 9%

How did CCOC(=O)C1=CN(C)C=C(C(=O)OCC)C1c1ccsc1 do in these assays?
TCR activator: -5%; uPA generation: 2%; ClpP mod: 8.9µM*; Sfp PPTase inh: 9%

What do the screens show for `CCCc1nn(C)c2c(=O)[nH]c(-c3cc(S(=O)(=O)N4CCN(C)CC4)ccc3OCC)nc12`?
TCR activator: 8%; uPA generation: 4%; ClpP mod: 2%; Sfp PPTase inh: 14%

Results for COc1ccc(C(=O)Oc2ccc3oc(=O)sc3c2)cc1 ?
TCR activator: 0%; uPA generation: -7%; ClpP mod: 0%; Sfp PPTase inh: 50µM*

How did CCOc1cc(-c2ccc3c(c2)OCO3)cc(=[O+]CC)c2c(C)oc(C)c12 do in these assays?
ClpP mod: -4%

Results for CCOC(=O)c1c(C)[nH]c(C=C2C(=O)CCCC2=O)c1O ?
TCR activator: -6%[46.1 µM]; uPA generation: -1%; ClpP mod: -2%; Sfp PPTase inh: -21%

What do the screens show for `CCCCOc1ccc(S(=O)(=O)Nc2ccc(NC(C)=O)cc2)cc1`?
TCR activator: -3%[46.1 µM]; uPA generation: -7%; ClpP mod: 0%; Sfp PPTase inh: 11%

What do the screens show for `C=CCn1c(Cc2nc3ccc(Cl)cc3[nH]2)n[nH]c1=S`?
TCR activator: -6%; uPA generation: -2%; ClpP mod: -2%; Sfp PPTase inh: 50µM*

What do the screens show for `COc1ccc(C(=O)Cn2c(Br)nc3c2c(=O)n(C)c(=O)n3C)cc1`?
TCR activator: 8%; ClpP mod: 4%; Sfp PPTase inh: 50µM*

What do the screens show for `O=C(CSc1nnc(CNC(=O)c2ccco2)o1)Nc1ccccc1F`?
TCR activator: -2%; uPA generation: 2%; ClpP mod: -1%; Sfp PPTase inh: 40µM*

What do the screens show for `CC1=C(C#N)C(=O)NC(=O)/C1=C/c1ccc(-c2ccc(S(N)(=O)=O)cc2)o1`?
TCR activator: -5%; uPA generation: 7%; ClpP mod: -25%; Sfp PPTase inh: 79µM*

Results for Cc1ccc(C(=O)CSc2nc3cccnc3n2C)cc1 ?
TCR activator: 0%; uPA generation: 4%; ClpP mod: -2%; Sfp PPTase inh: -13%

What do the screens show for `COc1ccc(OC)c(C2CC(=O)N3CN(c4ccccc4)CSC3=C2C#N)c1` (configuration not stated)?
TCR activator: 1%; uPA generation: -12%; ClpP mod: 0%; Sfp PPTase inh: 4.5µM*

What do the screens show for `CCCCNc1nc2c(-c3cccc(Br)c3)nnn2c2ccccc12`?
ClpP mod: -8%

How did COC(=O)c1ccccc1NC(=O)CSc1c2c(nc3ccc(Cl)cc13)CCCC2 do in these assays?
ClpP mod: 1%

Assay outcomes (PubChem BioAssay)
